Values joined by “and” are separate entries in the source; they are usually repeats but may differ in a detail not shown here. Identical values can stand only once. This is part of a sample that, as a whole, favours compounds with a hit. Of some 83,000 tested, about 20% had one in any assay.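 Testing used 96-well plates and a 48-hour single-concentration exposure. Example: -40 means 40% of the starting cells died.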 Unmarked numbers belong to inactive results. Active and inactive are the calls of the source. How the source made its calls: active means growth percent below 10; inactive means the rest.

Among the test systems are SR leukemia; RPMI-8226 leukemia; OVCAR-8 ovarian; OVCAR-5 ovarian; OVCAR-4 ovarian; SK-OV-3 ovarian; IGROV1 ovarian; OVCAR-3 ovarian; NCI/ADR-RES ovarian; T-47D breast; BT-549 breast; MDA-MB-435 melanoma; MCF7 breast; HCT-116 colon; HCC-2998 colon; KM12 colon; HS 578T breast; SW-620 colon; MDA-MB-468 breast.
Common to all, as to test: NCI-60 one-dose screen, 48 h (100 = growth as untreated, 0 = no growth, -100 = all killed)
What all share (settings): 10 µM unless noted

`COc1ccc2cc([C@H](C)C(=O)N/N=C/c3ccc(Br)cc3)ccc2c1`: the growth in the experiment on SR leukemia is 87.3%; with RPMI-8226 leukemia it was 105%; in the experiment with OVCAR-8 ovarian, 105%; with OVCAR-5 ovarian, 100%; in the experiment with OVCAR-4 ovarian, 100%; with SK-OV-3 ovarian, 97.7%. Also, the growth in the experiment on IGROV1 ovarian is 102%; in the experiment with OVCAR-3 ovarian, 114%; in the experiment on NCI/ADR-RES ovarian, 98.2%; in the experiment on T-47D breast, 90.3%; with BT-549 breast, 104%; in the experiment with MDA-MB-435 melanoma, 103%. Further, the growth is 90.7% with MCF7 breast, 103% in the experiment with HCT-116 colon, 107% with HCC-2998 colon and 105% with KM12 colon.
As to `Cc1cccc(-c2nc(Nc3ccc(C)c(S(N)(=O)=O)c3)c3ccccc3n2)c1`, the growth with SR leukemia was 9.02% (active); in the experiment with RPMI-8226 leukemia, 12.9%; in the experiment with OVCAR-8 ovarian, 32.8%; in the experiment with OVCAR-5 ovarian, 47.6%; with OVCAR-4 ovarian, 44.7%; in the experiment on SK-OV-3 ovarian, 103%. For the same compound, the growth in the experiment on IGROV1 ovarian was 42.9%; with OVCAR-3 ovarian, 39.3%; in the experiment with HS 578T breast, 53.4%; in the experiment with NCI/ADR-RES ovarian, 18.7%; with BT-549 breast it was 75.6%; in the experiment with MDA-MB-435 melanoma it was 34.9%. Further, the growth in the experiment on SW-620 colon was 23.7%; with MCF7 breast, 1.69% (active); in the experiment with HCT-116 colon, 25.3%; in the experiment on HCC-2998 colon it was -63.7% (active); with KM12 colon it was -24.8% (active); in the experiment with MDA-MB-468 breast, 13.4%.
On to `COc1ccc(C(SCCNCc2cc(N(C)C)ccn2)(c2ccccc2)c2ccccc2)cc1`, for which the growth in the experiment on SR leukemia is -43.2% (active); with RPMI-8226 leukemia it was -27.1% (active); in the experiment on OVCAR-8 ovarian, -5.35% (active); in the experiment on OVCAR-5 ovarian it was -13.8% (active); in the experiment with OVCAR-4 ovarian, 22.3%; in the experiment with SK-OV-3 ovarian it was -5.07% (active). The growth was 11.4% in the experiment on IGROV1 ovarian; -1.36% (active) in the experiment with OVCAR-3 ovarian; -23.1% (active) in the experiment on HS 578T breast; -9.47% (active) in the experiment on T-47D breast; -13.4% (active) with BT-549 breast; -53.7% (active) with MDA-MB-435 melanoma. In addition, the growth in the experiment with SW-620 colon was -50.5% (active); in the experiment with MCF7 breast it was -48.5% (active); with HCT-116 colon, -27% (active); in the experiment on HCC-2998 colon, -81.9% (active); in the experiment on KM12 colon, -9.54% (active).
On to `N#Cc1ccc(C(=O)Nn2c(N)cc3ccccc3c2=O)cc1`, for which the growth with SR leukemia is 76%; in the experiment on RPMI-8226 leukemia, 86.5%; in the experiment with OVCAR-8 ovarian it was 98.1%; in the experiment with OVCAR-5 ovarian, 103%; with OVCAR-4 ovarian it was 97.4%; in the experiment with SK-OV-3 ovarian, 85.8%. For the same compound, the growth is 92.9% in the experiment on IGROV1 ovarian; 105% with OVCAR-3 ovarian; 98.3% in the experiment on NCI/ADR-RES ovarian; 54.3% with T-47D breast; 85.4% with BT-549 breast; 107% in the experiment with MDA-MB-435 melanoma. For the same compound, the growth in the experiment with MCF7 breast was 39.3%; in the experiment on HCT-116 colon it was 81.7%; in the experiment on HCC-2998 colon, 108%; in the experiment with KM12 colon it was 103%.
Regarding `COc1ccc(C(=O)/C=C/c2ccc(OCc3ccccc3)c(OC)c2)cc1OC`, the growth with SR leukemia was 8.91% (active); in the experiment with RPMI-8226 leukemia, 9.53% (active); with OVCAR-8 ovarian, -1.43% (active); with OVCAR-5 ovarian, 4.82% (active); in the experiment with OVCAR-4 ovarian, 25.6%; in the experiment with SK-OV-3 ovarian, 83.5%. Further, the growth was 23.3% with IGROV1 ovarian; 25.8% with OVCAR-3 ovarian; 75.5% in the experiment on HS 578T breast; 30.4% with T-47D breast; 12.6% in the experiment on BT-549 breast; 30.9% in the experiment with MDA-MB-435 melanoma. The growth with SW-620 colon was 10.4%; in the experiment with MCF7 breast, 10.5%; with HCT-116 colon, 12.3%; with HCC-2998 colon it was 15.2%; in the experiment on KM12 colon it was 16%; in the experiment with MDA-MB-468 breast, 23.8% and 11.1%.
For the compound `O=C(CCN1C(=O)/C(=C/c2ccc(F)cc2)SC1=S)N1CCOCC1`, the growth in the experiment with SR leukemia is 35%; with RPMI-8226 leukemia, 52.2%; in the experiment with OVCAR-8 ovarian, 80.9%; in the experiment with OVCAR-5 ovarian, 79.1%; in the experiment with OVCAR-4 ovarian it was 55.5%; in the experiment on SK-OV-3 ovarian it was 91.5%. Besides, the growth is 85.6% with IGROV1 ovarian; 78.7% in the experiment with OVCAR-3 ovarian; 89% in the experiment with HS 578T breast; 24.4% in the experiment with T-47D breast; 62.6% in the experiment on BT-549 breast; 73.5% in the experiment with MDA-MB-435 melanoma. Moreover, the growth in the experiment with SW-620 colon is 61.9%; with MCF7 breast, 48.1%; in the experiment on HCT-116 colon, 55.5%; in the experiment with HCC-2998 colon it was 113%; in the experiment with KM12 colon, 76%; in the experiment with MDA-MB-468 breast, -11.2% (active).
Turning to `COc1cc2c(c(OC)c1OC)C(=O)CC(c1cccc(NC(=O)c3cc(NC(=O)[C@H](CO)NC(=O)OC(C)(C)C)ccc3Cl)c1)O2` (some centres undefined), the growth in the experiment on SR leukemia was 19.4%; with RPMI-8226 leukemia it was 17.9%; with OVCAR-8 ovarian, 21.9%; in the experiment with OVCAR-5 ovarian, 86.8%; in the experiment with OVCAR-4 ovarian, 47.9%; in the experiment on SK-OV-3 ovarian it was 81.7%. Moreover, the growth with IGROV1 ovarian was 36.8%; with OVCAR-3 ovarian, 27.4%; in the experiment with HS 578T breast, 28.7%; in the experiment on T-47D breast, 13.5%; with BT-549 breast, -3.14% (active); with MDA-MB-435 melanoma, 10.1%. The growth in the experiment with SW-620 colon is 44%; in the experiment on MCF7 breast it was 12.2%; in the experiment with HCT-116 colon it was 14.4%; with HCC-2998 colon, 73%; in the experiment with KM12 colon it was 14.5%; with MDA-MB-468 breast it was 19.8%.
In the case of `Clc1ccc(-c2ccc(OCCCN3CCN(c4ccncc4)CC3)cc2)cc1`, the growth in the experiment on SR leukemia was -21.2% (active); in the experiment on RPMI-8226 leukemia, -9.75% (active); in the experiment with OVCAR-8 ovarian it was 86.3%; in the experiment on OVCAR-5 ovarian it was 96.5%; in the experiment on OVCAR-4 ovarian, 64.7%; in the experiment on SK-OV-3 ovarian, 58%. Moreover, the growth in the experiment with IGROV1 ovarian was 93.7%; in the experiment with OVCAR-3 ovarian, 67.4%; with HS 578T breast, 82.5%; with T-47D breast it was 15.6%; in the experiment with BT-549 breast, 75.4%; in the experiment on MDA-MB-435 melanoma, 33.5%. In addition, the growth with SW-620 colon was -8.83% (active); in the experiment on MCF7 breast, -1.15% (active); in the experiment with HCT-116 colon, -28.8% (active); in the experiment on HCC-2998 colon, 21.2%; in the experiment with KM12 colon it was 61.4%; with MDA-MB-468 breast, -9.68% (active).

(Values after PubChem BioAssay (NCI).)
